Here are results for 16 compounds from PubChem BioAssay (NCATS).

Records with an inconclusive call do not appear. Activity calls are given as the source filed them. Unless noted, the call rests on the fitted dose curve.

Assay [1] can be described thus: qHTS drug screen for cell cycle checkpoint inhibitors in PARPi-resistant BRCA-mutant ovarian cancer cell lines. (AID 1963452). Conditions: PEO1/OlaR viability, CellTiter-Glo luminescence, 96 h, stronger effect = lower value. Summed up:
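PEO1, PEO4 and PEO1/OlaR ovarian cancer cells, 600 per well, exposed 96 h at 37C to a dilution series. Viability read by CellTiter-Glo luminescence, normalized to DMSO and empty wells; activity summarized as Z-AUC.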

Assay [2] in a line: Quantitative High-Throughput drug screen in 47 multiple myeloma cell lines against the NCATS MIPE library collection: KMS28BM_JCRB cell viability assay (AID 1919874; active means well fitted curve in the direction sought with a large enough effect; an effect the other way counts as inactive or inconclusive; further: potency means the concentration at half of the fitted maximal effect; nearly all actives have a fitted effect of over 35% in size). The conditions noted are these: CellTiter-Glo ATP, 48 h; series mostly up to 45.8 µM. Summed up: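 500 cells/well per myeloma line exposed to pinned MIPE 4.0 compounds for 48 h at 37 °C, 5% CO2. Viability read as ATP by CellTiter-Glo luminescence, normalised to DMSO-only (100%) and media-only (0%) wells.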
On the technique in general: Cellular ATP, detected with luciferase, serves as a proxy for viable cell number.

Assay [3] can be described thus: qHTS for identification of novel therapeutic agents for treatment of microphthalmiaassociated transcription factor (MiT) renal cell carcinoma (RCC) (AID 1963991). Further: potency means the concentration at half of the fitted maximal effect. Conditions: CellTiter-Glo, 48 h; for z-score: stronger effect = lower value. Summed up: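 Viability of three TFE3-fusion renal carcinoma lines measured by CellTiter-Glo after 48 h treatment with each of 1912 compounds at 11 concentrations. Responses scaled between DMSO (100%) and empty wells (0%) before curve fitting.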
(qHTS replaces the single test concentration by a dilution series.)

Assay [4] concerns the target Cytochrome P450 3A4 (Homo sapiens) (UniProt P08684). Nature of the assay: qHTS for inhibitors of CYP3A4 against the NCATS DSHEA and TCM libraries (AID 1919971; active means well fitted curve in the direction sought with a large enough effect; an effect the other way counts as inactive or inconclusive; further: potency means the concentration at half of the fitted maximal effect). Conditions: recombinant CYP3A4 enzyme activity, luminescence qHTS; series mostly up to 34.1 µM. The procedure, abridged:
(§1)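 Read-out is luminescence after P450-Glo detection (30 min, RT). Before that: 15 min compound–enzyme preincubation, then 30-45 min reaction with 1x NADPH regeneration solution, substrate concentration isoform-specific.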

The target in assay [5] is Cytochrome P450 2C9 (Homo sapiens) (UniProt P11712). Nature of the assay: qHTS for inhibitors of CYP2C9 against the NCATS DSHEA and TCM libraries (AID 1919973; active means well fitted curve in the direction sought with a large enough effect; an effect the other way counts as inactive or inconclusive; further: potency means the concentration at half of the fitted maximal effect). Conditions: recombinant CYP2C9 enzyme activity, luminescence; series mostly up to 34.1 µM. Summed up: as §1
Chain of Cytochrome P450 2C9 (Homo sapiens) (P11712 whole entry, looked up): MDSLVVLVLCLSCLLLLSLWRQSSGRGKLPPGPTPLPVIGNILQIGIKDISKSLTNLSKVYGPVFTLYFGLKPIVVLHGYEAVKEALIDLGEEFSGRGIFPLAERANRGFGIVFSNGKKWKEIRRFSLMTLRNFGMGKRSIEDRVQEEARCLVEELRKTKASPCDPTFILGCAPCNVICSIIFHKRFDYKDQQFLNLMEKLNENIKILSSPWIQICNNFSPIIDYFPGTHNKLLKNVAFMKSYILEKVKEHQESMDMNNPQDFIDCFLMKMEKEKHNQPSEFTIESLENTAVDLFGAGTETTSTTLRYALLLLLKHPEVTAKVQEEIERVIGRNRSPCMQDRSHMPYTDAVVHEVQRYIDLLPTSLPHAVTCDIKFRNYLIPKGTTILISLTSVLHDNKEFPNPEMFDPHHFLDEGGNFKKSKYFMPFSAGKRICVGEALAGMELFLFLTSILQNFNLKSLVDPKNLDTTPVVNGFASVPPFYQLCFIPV
Assay [6] concerns the target Cytochrome P450 2C19 (Homo sapiens) (UniProt P33261). The assay can be described thus: qHTS for inhibitors of CYP2C19 against the NCATS DSHEA and TCM libraries (AID 1919974; active means well fitted curve in the direction sought with a large enough effect; an effect the other way counts as inactive or inconclusive;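 further: luminescence from luciferin released by CYP2C19 oxidation of a pro-luciferin substrate; on the % scale 0 is the no-effect control and ±100 the full control effect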). The conditions noted are these: CYP2C19 enzyme inhibition, luminescence qHTS; series mostly up to 34.1 µM. Summed up:
as §1

The nature of assay [7]: KB-3-1 P-gp reporter qHTS against the NCATS DSHEA and TCM libraries (AID 1919975; active means well fitted curve in the direction sought with a large enough effect; an effect the other way counts as inactive or inconclusive; further: 0% is about no effect). The conditions noted are these: KB-3-1 parental cells, CellTiter-Glo luminescence viability, 72 h; series mostly up to 26.1 µM. Summed up:
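Cell viability by CellTiter-Glo luminescence following ~72 h compound exposure (concentration-response). Uses parental, non-P-gp-overexpressing KB-3-1 line, 500 cells/well in DMEM/10% FBS, attached ~4 h before dosing.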

A short description of assay [8]: qHTS Counterscreen for compound interference against the NCATS DSHEA and TCM libraries (AID 1919978; active means well fitted curve in the direction sought with a large enough effect; an effect the other way counts as inactive or inconclusive;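 further: compounds preincubated with 1 µM D-luciferin or buffer before detection reagent; % of control where 0% means no effect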). The conditions noted are these: firefly luciferase detection reagent interference, luminescence. Summed up: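 With 1 uM D-luciferin or phosphate buffer only, compounds at final 19.5 nM–39.8 uM were incubated for 15 min at room temperature. Luciferase detection reagent was then added, and luminescence was measured after a further 30 min at room temperature.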

Assay [9] in a line: Dual reporter qHTS for agonist of Pregnane X Receptor (hPXR) against the NCATS DSHEA and TCM libraries: Fluorescence readout (AID 1920058; active means well fitted curve in the direction sought with a large enough effect; an effect the other way counts as inactive or inconclusive; further: 0% is about no effect). The conditions noted are these: PXR dual reporter cells; series mostly up to 40 µM. The procedure, abridged:
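HepG2 hPXR-Luc, 2000 cells/well, 5 h attach; cpds ~24 h, 37 °C/5% CO2; CellTiter-Fluor 1 h; fluor. Ex/Em 405/540 nm = viability.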

Assay [10] addresses Nuclear receptor subfamily 1 group I member 2 (Homo sapiens) (UniProt O75469). Nature of the assay: Dual reporter qHTS for agonist of Pregnane X Receptor (hPXR) against the NCATS DSHEA and TCM libraries: Luminescence readout (AID 1920059; active means well fitted curve in the direction sought with a large enough effect; an effect the other way counts as inactive or inconclusive; further: 0% is about no effect). Conditions: hPXR dual reporter cells, luciferase luminescence agonist; series mostly up to 40 µM. Summed up:
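hPXR-Luc HepG2 cells, 2000/well in 5% charcoal-stripped FBS medium, attached 5 h, then exposed 24 h at 37C to compounds. Viability by CellTiter-Fluor, then luciferase luminescence with ONE-Glo.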

For assay [11] the target is unchanged. Nature of the assay: Dual reporter qHTS for antagonist of Pregnane X Receptor (hPXR) against the NCATS DSHEA and TCM libraries: Luminescence Readout (AID 1920060; active means well fitted curve in the direction sought with a large enough effect; an effect the other way counts as inactive or inconclusive; further: 0% is about no effect). The conditions noted are these: hPXR dual reporter cells, luciferase luminescence, antagonist mode; series mostly up to 40 µM. Summed up: (§2)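 Rifampicin-stimulated (2 uM final) hPXR-luciferase HepG2 cells were treated for 24 h with DSNP/TCM substances. Viability came from CellTiter-Fluor fluorescence, reporter activity from ONE-Glo luminescence.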

Assay [12] is described as follows: Dual reporter qHTS for antagonist of Pregnane X Receptor (hPXR) against the NCATS DSHEA and TCM libraries: Fluorescence Readout (AID 1920061; active means well fitted curve in the direction sought with a large enough effect; an effect the other way counts as inactive or inconclusive; further: 0% is about no effect). The conditions noted are these: PXR dual reporter cells, antagonist mode; series mostly up to 40 µM. Summed up: as §2
Where [13] appears, read: measured here: PEO1 parental Z-AUC.
Setting [14] is: TFE3-RCC UOK109 viability, measured here: UOK109 Z-AUC.
The mark [15] stands for this setting: TFE3-RCC viability, measured here: UOK124 Z-AUC.
The mark [16] stands for this setting: TFE3-RCC viability, measured here: UOK145 Z-AUC.

Chain of Nuclear receptor subfamily 1 group I member 2 (Homo sapiens) (O75469 whole entry, looked up): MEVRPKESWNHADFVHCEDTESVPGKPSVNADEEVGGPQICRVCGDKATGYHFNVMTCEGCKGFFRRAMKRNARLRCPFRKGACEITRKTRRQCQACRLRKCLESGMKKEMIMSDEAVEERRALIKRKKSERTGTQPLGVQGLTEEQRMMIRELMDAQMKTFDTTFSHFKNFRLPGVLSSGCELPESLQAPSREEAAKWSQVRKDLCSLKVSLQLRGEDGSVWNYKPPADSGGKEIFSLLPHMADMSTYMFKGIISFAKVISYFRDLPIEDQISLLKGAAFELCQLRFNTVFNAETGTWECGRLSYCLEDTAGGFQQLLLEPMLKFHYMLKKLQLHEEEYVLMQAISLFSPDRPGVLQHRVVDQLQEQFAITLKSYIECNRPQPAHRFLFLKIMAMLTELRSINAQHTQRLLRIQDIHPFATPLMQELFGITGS
Chain of Cytochrome P450 2C19 (Homo sapiens) (P33261 whole entry, looked up): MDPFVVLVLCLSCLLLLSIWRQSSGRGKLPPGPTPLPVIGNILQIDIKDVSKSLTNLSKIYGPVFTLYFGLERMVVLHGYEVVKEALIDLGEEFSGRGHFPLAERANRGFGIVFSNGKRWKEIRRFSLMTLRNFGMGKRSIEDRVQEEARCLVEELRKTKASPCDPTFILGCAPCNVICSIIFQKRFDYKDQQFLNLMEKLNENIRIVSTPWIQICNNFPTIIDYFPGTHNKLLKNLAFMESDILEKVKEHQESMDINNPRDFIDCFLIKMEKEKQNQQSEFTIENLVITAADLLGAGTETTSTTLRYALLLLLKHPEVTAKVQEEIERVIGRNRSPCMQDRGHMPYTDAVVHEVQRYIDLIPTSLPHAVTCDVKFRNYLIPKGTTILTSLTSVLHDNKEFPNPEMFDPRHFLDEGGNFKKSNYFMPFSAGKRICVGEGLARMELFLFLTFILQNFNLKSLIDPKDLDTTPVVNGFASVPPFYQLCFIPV
Chain of Cytochrome P450 3A4 (Homo sapiens) (P08684 whole entry, looked up, canonical isoform): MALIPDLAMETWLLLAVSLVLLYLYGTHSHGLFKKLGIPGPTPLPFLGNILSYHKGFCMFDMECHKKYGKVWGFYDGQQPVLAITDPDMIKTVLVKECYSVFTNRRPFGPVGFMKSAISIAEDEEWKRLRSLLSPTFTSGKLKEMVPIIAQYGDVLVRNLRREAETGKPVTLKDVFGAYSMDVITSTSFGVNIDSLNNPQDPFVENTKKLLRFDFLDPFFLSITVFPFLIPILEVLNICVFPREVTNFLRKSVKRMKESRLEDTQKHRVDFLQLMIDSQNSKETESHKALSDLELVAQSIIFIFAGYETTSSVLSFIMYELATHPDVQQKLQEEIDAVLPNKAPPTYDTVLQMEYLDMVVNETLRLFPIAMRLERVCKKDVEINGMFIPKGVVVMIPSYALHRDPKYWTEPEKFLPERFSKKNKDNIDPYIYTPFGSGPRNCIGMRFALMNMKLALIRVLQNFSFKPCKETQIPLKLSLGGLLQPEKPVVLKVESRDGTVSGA

For `NC(=O)Nc1sc(-c2ccc(F)cc2)cc1C(N)=O`, the Z-AUC in assay [1] is -1.29 (inactive); in assay [1] (setting [13]) it was -1.13; in assay [1] (measured here: PEO4 Z-AUC) it was -1.05.
Turning to `COc1ccc(Nc2cc(-c3cnc(N)nc3)nc(N3CCOCC3)n2)cn1`, the Z-AUC in assay [1] was 0.44 (inactive); in assay [1] (setting [13]), -0.145; in assay [1] (measured here: PEO4 Z-AUC), 0.339.
The corresponding values for `COc1ccc(Nc2nccc(NCCO)n2)cc1` are 1.22 (inactive), 0.748 and 0.763.
Regarding `COc1cc2c(Nc3ccc(Cl)c(Cl)c3F)ncnc2cc1OCC1C[C@@H]2CN(C)C[C@H]2C1`, the Potency in [2] was 8.33 µM (active); in assay [3] (TFE3-RCC UOK109 viability, active = Z-AUC below -0.8 in all three lines), 9.35 µM (active). Besides, the z-score in assay [3] (setting [14]) was -3.52; in assay [3] (setting [15]), -1.85; in assay [3] (setting [16]), -1.7.
Regarding `O=C1c2c(O)cccc2[C@@H]([C@@H]2O[C@H](CO)[C@@H](O)[C@H](O)[C@H]2O)c2cc(CO)cc(O)c21`, the figures for the Potency in assay [4] and in assay [5] were 25.1 µM (active) and 11.2 µM (active), respectively. In addition, the compound was called inactive in [6], in [7], in [9], in [10], in assay [11] and in [12]. In assay [8], the max response was -13.5% (inactive). Also, the z-score in assay [3] (setting [14]) was determined as 0.509; in [3] (setting [15]), 0.726; in [3] (setting [16]), 0.571.
Consider `CN1CCc2c(c3ccccc3n2Cc2ccc(C(=O)NO)cc2)C1`, for which the Z-AUC in assay [1] is -0.848 (inactive); in assay [1] (setting [13]), -0.74; in [1] (measured here: PEO4 Z-AUC), -1.03.
Taken in the same sequence, the figures for `Cn1cc(C2=C(c3c4n(c5ccccc35)CCC(CN)C4)C(=O)NC2=O)c2ccccc21` (centres undefined) were 0.936 (inactive), 1.25 and 1.18.
As to `COc1cc2ncnc(Nc3cccc(Br)c3)c2cc1OC`, the figures for the Z-AUC in assay [1], in assay [1] (setting [13]) and in assay [1] (measured here: PEO4 Z-AUC) were 0.281 (inactive), 0.586 and 0.428, respectively.
In the case of `C[C@H](NC(=O)[C@@H](O)c1cc(F)cc(F)c1)C(=O)N[C@@H]1C(=O)N(C)c2ccccc2-c2ccccc21`, the Z-AUC in assay [1] was 0.549 (inactive); in assay [1] (setting [13]), 0.437; in [1] (measured here: PEO4 Z-AUC), 0.274.
Taken in the same sequence, the figures for `O=C(O)c1ccc(Nc2ncc3c(n2)-c2ccc(Cl)cc2C(c2c(F)cccc2F)=NC3)cc1` were 0.584 (inactive), 0.311 and -0.364.
Turning to `COc1cc(C(=O)NC2CCN(C)CC2)ccc1Nc1ncc2c(n1)N(C1CCCC1)CCC(=O)N2C(C)C`, the Z-AUC in assay [1] was -0.77 (inactive); in assay [1] (setting [13]) it was 0.079; in [1] (measured here: PEO4 Z-AUC) it was -0.318.
The corresponding values for `FC(F)(F)c1ccc(Nc2nc3ccc(Oc4ccnc(-c5ncc(C(F)(F)F)[nH]5)c4)cc3[nH]2)cc1` are -0.52 (inactive), -0.706 and -1.16.
Taken in the same sequence, the figures for `NC(=O)Nc1cc(-c2ccc(CN3CCOCC3)cc2)sc1C(N)=O` were 0.59 (inactive), 0.476 and 0.41.
Consider `O=C(NC1CC1)c1cccc(-c2ccc3c(NC(=O)C4CC4)n[nH]c3c2)c1`, for which the Z-AUC in [1] is -1.31 (inactive); in assay [1] (setting [13]), -0.612; in assay [1] (measured here: PEO4 Z-AUC), -0.0864.
In the case of `O=C(O)CCCCC(CCSCc1ccccc1)SCc1ccccc1` (centres undefined), the Z-AUC is 1.05 (inactive) in [1], 1.63 in assay [1] (setting [13]) and 1.32 in assay [1] (measured here: PEO4 Z-AUC).
As to `O=C(Nc1nnc(-c2ccco2)o1)c1cc(-c2ccccc2)nc2ccccc12`, the Z-AUC is 1.38 (inactive) in [1], 0.606 in assay [1] (setting [13]) and 0.601 in [1] (measured here: PEO4 Z-AUC).
